High-throughput results: PubChem BioAssay, National Center for Advancing Translational Sciences (NCATS)
JMJD2A Tudor = qHTS Assay for Inhibitors of JMJD2A-Tudor Domain; Lysine-specific demethylase 4A (Homo sapiens), O75164; AlphaScreen JMJD2A-Tudor / H3K4me3 peptide binding; Potency, µM (highest dose often 114 µM), for inactives: at the top dose activity change, negative = inhibition, hits mostly inhibitors; 390,000 tested, 4.4% active; AID 504339, 2011; also: % is scaled to controls: 0 for no effect and ±100 for the full control effect; nearly all actives have a fitted effect of over 50% in size
L3MBTL1 block = qHTS Assay for the Inhibitors of L3MBTL1; AlphaScreen L3MBTL1–H3K9me1 peptide binding; Lethal(3)malignant brain tumor-like protein 1 (Homo sapiens), Q9Y468; 230,000 tested, 0.66% active; Potency, µM (series often up to 57.1 µM), for the others: at the highest dose activity, negative = inhibition, most hits filed as inhibitors; also: % is scaled to controls: 0 for no effect and ±100 for the full control effect; nearly all actives have a fitted effect of over 60% in size
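First, the protein-peptide complex forms for 30 min at room temperature (L3MBTL1 50 nM, biotinylated H3K9me1 peptide 75 nM). Next, compounds are pin-transferred and incubated 30 min. Finally, AlphaScreen beads are added and read after 30 min.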
G9a block = qHTS Assay for Inhibitors of Histone Lysine Methyltransferase G9a; G9a H3K9 monomethylation, AlphaScreen, 2 h; Potency, µM (highest dose often 102 µM), for inactives: at the top dose activity, negative = inhibition, usual class: inhibitors; 350,000 tested, 8.8% active; also: % is scaled to controls: 0 for no effect and ±100 for the full control effect; nearly all actives have a fitted effect of over 75% in size
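Step 1: enzyme (final 20 nM) with compound, 15 min RT. Step 2: substrate peptide 500 nM and SAM 20 uM, 2 h RT. Step 3: anti-H3K9me1 antibody and AlphaScreen beads, 10 min, then plate read.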
BAZ2B block = qHTS Assay for Inhibitors of BAZ2B | AlphaScreen BAZ2B-H3K14Ac peptide displacement | Potency, µM (top dose mostly 114 µM), for the others: at the top dose activity change, negative = inhibition, hits mostly inhibitors | 360,000 tested, 4.4% active | AID 504333, 2011; also: % is scaled to controls: 0 for no effect and ±100 for the full control effect; nearly all actives have a fitted effect of over 60% in size
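BAZ2B 50 nM plus b-H3(5-23)K14Ac 50 nM, PBS pH 7.4/0.01% Tween-20, 30 min RT; compound added (max 110 uM), 30 min RT; streptavidin donor/Ni-chelate acceptor beads 10 ug/mL final, 20 min dark; AlphaScreen read.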
HP1b binding inh = HTS for Inhibitors of HP1-beta Chromodomain Interactions with Methylated Histone Tails; Chromobox protein homolog 1 (Homo sapiens), P83916; AlphaScreen HP1-beta / biotin-H3K9me3 peptide binding; 390,000 tested, 0.56% active; Potency, µM (titrated, usually from 114 µM), without a hit: at the top dose activity change, negative = inhibition, usual class: inhibitors; also: nearly all actives have a fitted effect of over 70% in size
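AlphaScreen: HP1-beta (50 nM) preformed 30 min with biotin-H3(1-18)K9me3 peptide (50 nM) in PBS pH 7.4, 0.01% Tween-20. Compound added for 30 min at RT, then streptavidin donor/nickel chelate acceptor beads (10 ug/mL) for 30 min.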
Sfp PPTase inh = qHTS Assay for Inhibitors of Bacillus subtilis Sfp phosphopantetheinyl transferase (PPTase); Biochemical Sfp PPTase activity, qHTS; 4'-phosphopantetheinyl transferase ffp (Bacillus subtilis), Q9F4F7; Potency, µM, for the others: largest response in the series, negative = inhibition, usual class: inhibitors; 310,000 tested, 3.5% active;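 also: the enzyme is Sfp with the accession as filed and its product quenches rhodamine fluorescence; 0% = enzyme reaction without inhibitor and -100% = no enzyme wells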
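After 15 min at room temperature with compound, 15 nM Sfp received 5 uM rhodamine-CoA plus 12.5 uM BHQ-2-ybbR (50 mM Hepes pH 7.6, 10 mM MgCl2). Rate came from the fluorescence difference over 30 min, ex 525/em 598 nm.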
* hit, by the source's call; ? = inconclusive; . = no result shown; [ ] = remark or other dose. In the library only some 12% were active in any assay of this set; here they are far more common. Calls follow the shape of the dose curve; as a rule, active = well fitted curve in the direction sought with a large enough effect; inconclusive = small, poorly fitted or top-dose-only effect, or another doubt; inactive = no such curve, though single readings can be large; an effect the other way counts as inactive or inconclusive. Potency is read from the fitted curve at half-maximal effect.

SMILES	JMJD2A Tudor	L3MBTL1 block	G9a block	BAZ2B block	HP1b binding inh	Sfp PPTase inh
CCc1nc(NCc2cccnc2)c2oc3ccccc3c2n1	-33.3%	2.6%	50.1µM*	-35.4%	23.0%	-1.2%
CC(=O)Nc1ccn(C2OC(C(COC(C)=O)NC(=O)C(C)NC(=O)OC(C)(C)C)C(OC(C)=O)C2OC(C)=O)c(=O)n1 (configuration not stated)	-14.5%	.	.	.	19.8%	4.0%
Cc1nnc(N/N=C/c2ccccc2C(F)(F)F)n1N	-8.5%	.	44.7µM*	-15.7%	29.3%	-18.6%
CCS(=O)(=O)C1=NN2C(=N)/C(=C\c3ccc(OC(=O)c4ccco4)c(OC)c3)C(=O)N=C2S1	?	.	31.6µM*	-38.7%	14.5%	-9.6%
O=C1C2C3C=CC(C2C(=O)N1c1ccc(O)cc1)C1C2C(=O)N(c4ccc(O)cc4)C(=O)C2C31 (configuration not stated)	-15.1%	.	50.1µM*	-23.8%	27.2%	13.1%
CCCCn1cc(S(=O)(=O)c2cc(C)ccc2C)c(=O)c2cc(F)c(F)cc21	3.3%	.	-0.9%[59 µM]	2.5%	53.6%	.
O=[N+]([O-])c1ccc(Cl)cc1NCc1cccnc1	-25.0%	.	.	.	?	.
CCOC(=O)C(=O)N1CCN(c2nc(-c3ccc(Cl)cc3)cs2)CC1	-21.9%	-9.7%	39.8µM*	?	?	-6.3%
C#CCOCCOCCOCCNc1nc(N2CCN(C(=O)[C@H](CCC(=O)O)n3cc(CN)nn3)CC2)nc(N2CCN(C(=O)[C@H](CCCCN)n3cc([C@@H](N)CC(N)=O)nn3)CC2)n1	56.2µM*	-10.3%	.	.	46.0%	.
Nc1ccc(N(c2ccccc2)c2ccc(N)cc2)cc1	15.8µM*	?	1.26µM*	25.1µM*	39.8µM*	-13.2%
Cc1c(NC(=O)CSc2nc3ccccc3s2)c(=O)n(-c2ccccc2)n1C	-4.1%	.	50.1µM*	7.2%	40.8%	-21.9%
C#CCOCCOCCOCCNc1nc(OC)nc(N2CCN(C(=O)[C@H](CCCCN)n3cc(C(N)CO)nn3)CC2)n1 (some centres not stated)	.	.	-19.5%[12.7 µM]	?	.	-5.6%
COc1ccc2nc(SCC(O)c3cccc(Br)c3)[nH]c2c1 (configuration not stated)	?	.	?	-11.3%	-4.6%	.
O=C(NCc1ccc(Cl)cc1)c1cccc(S(=O)(=O)N2CCCC2)c1	-8.4%	3.4%	-50.6%[59 µM]	4.7%	79.2%	.
CCn1c(SCc2ccc(C(=O)OC)o2)nc2sc3c(c2c1=O)CCCC3	-22.1%	.	12.1%[2.33 µM]	-4.6%	26.4%	35.5µM*
CNC(=O)Nc1ccc(Cn2cc(C(F)(F)F)ccc2=O)cc1	7.6%	-3.7%	6.3%	-21.4%	50.3%	-8.8%
Fc1ccc(Cl)cc1/C=N/n1cnnc1SCc1ccccc1	-20.7%	.	-28.2%	-30.6%	8.9%	16.8%
CC(C)(C)OC(=O)N1CCC(c2c(C(=O)N3CCN(c4ccccn4)CC3)cnn2-c2ccccc2Cl)CC1	-17.2%	.	-27.6%[59 µM]	4.3%[57.1 µM]	35.6%	.
O=C(N/N=C/c1cc2c3c(c1O)CCCN3CCC2)c1ccccc1O	44.7µM*	?	?	31.6µM*	-15.4%	-15.9%
COc1cc(OC)c2c(c1)OC(c1ccccc1)CC2=O (configuration not stated)	.	.	.	.	.	-7.4%
COc1ccc(Cl)cc1NC(=O)Cn1c(=O)n(Cc2nc(C)no2)c(=O)c2ccccc21	-8.6%	.	-3.9%[59 µM]	-7.6%	10.7%	.
C#CCOc1ccc(/C=C2/C(=O)N(c3cccc(C(=O)O)c3)N=C2C)cc1OC	?	-13.0%	.	-36.9%	-10.8%	?
CCN1C(=O)N[C@@H](c2cccc(C(F)(F)F)c2)C(C(=O)OC)=C1C	-11.4%	.	.	.	34.8%	1.2%
O=C1CC(c2nc3ccccc3n2CCC2CCCCC2)CN1c1ccccc1Cl (configuration not stated)	-32.9%	.	-11.8%[59 µM]	?	-15.3%	.
